Sampled rows, rich in hits. Any-hit rate of the full collection: about 2.7%.
IP6K1 inhibitor – IP6K1 kinase inhibition; Q92551; IP6K1 kinase, ADP-Glo luminescence, 2 h; hits give low values; activity change, % (series mostly up to about 58 µM); 0.81% of 140,000 active; in the data active = activity change below about -25%; also: % is scaled to controls: 0 for no effect and ±100 for the full control effect
Target sequence (Q92551 whole entry, looked up): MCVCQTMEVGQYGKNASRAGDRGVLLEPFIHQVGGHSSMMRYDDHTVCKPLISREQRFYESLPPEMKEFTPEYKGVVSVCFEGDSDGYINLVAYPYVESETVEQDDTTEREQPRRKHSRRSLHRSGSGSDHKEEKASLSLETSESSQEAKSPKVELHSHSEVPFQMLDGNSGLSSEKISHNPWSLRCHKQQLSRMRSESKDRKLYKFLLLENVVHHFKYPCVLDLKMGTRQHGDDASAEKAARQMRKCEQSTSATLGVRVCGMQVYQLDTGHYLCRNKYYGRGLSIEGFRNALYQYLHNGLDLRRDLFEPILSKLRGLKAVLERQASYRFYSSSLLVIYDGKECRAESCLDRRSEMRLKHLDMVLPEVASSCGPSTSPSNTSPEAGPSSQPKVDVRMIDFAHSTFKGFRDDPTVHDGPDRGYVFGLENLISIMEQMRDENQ
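ADP-Glo luminescence measures ADP made by human IP6K1 during a 2 h RT reaction with ATP/IP6 (mix at 1.3 mM/130 uM); top library doses 57.5 and 19.1 uM final.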
KDM5B inh – KDM5B demethylase inhibition | Q9UGL1 | KDM5B demethylase, FDH-coupled NADH fluorescence (FDH is formaldehyde dehydrogenase) | Potency, µM (highest dose often 57.7 µM), most hits filed as inhibitors | 2.6% of 220,000 active; active = well fitted inhibition curve with a large enough effect; inconclusive = small, poorly fitted or top-dose-only effect; inactive = no such curve, though single readings can be large or run the other way; also: potency is read from the fitted curve at half-maximal effect; 0% is about no effect; nearly all actives have a fitted effect of over 70% in size
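KDM5BΔAP (200 nM final) in 50 mM HEPES pH 7.5, 0.01% Tween-20 was preincubated 10 min at RT with compound over a concentration range. Substrate mix (H3K4me3 12.5 µM, α-KG 25 µM, Fe²⁺, ascorbate, NAD⁺, FDH) was added, and NADH fluorescence change over 30 min gave dose-response curves.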
The depositor's hits bear a star; i = inactive; u = inconclusive; x = no result shown.

SMILES | IP6K1 inhibitor | KDM5B inh
Cc1c(NC(=O)c2ccc([N+](=O)[O-])o2)cccc1-c1nc2ccccc2o1 | x | i
O=C(Cn1ccn2nc3c(c2c1=O)CCCCC3)Nc1ccccc1C(F)(F)F | -1.0 | u
O=C(CCC1CCN(C(=O)c2ccccc2)CC1)NCCCN1CCCc2ccccc21 | 35.9 | 10µM*
CC(C)C(=O)Nc1ccc(C2(C(=O)N3CCN(c4ccccn4)CC3)CCCCC2)cc1 | 8.2 | 22.4µM*
COc1cc(F)ccc1-c1cc2c(ccn2C)c(C(=O)NCc2cccnc2)n1 | -1.2 | 39.8µM*
CCCn1c(C)cc(C(=O)COC(=O)c2c(C)nn(Cc3ccc(C)cc3)c2Cl)c1C | x | i
CCNC(=O)c1cc2n(n1)CC(c1ccc(Br)cc1)OC2 (stereo unspecified) | -1.0 | u
COc1ccc(CCNC(=O)c2cc3c(-c4ccccc4F)nn(C)c3s2)c(OC)c1 | 5.4 | u
O=C(NCc1cccs1)c1cc(-c2cccnc2)c2nncn2n1 | 12.8 | 100µM*
Cc1ccc(-c2cc(C(=O)N3CCN(c4ccccc4)CC3)c3ccccc3n2)cc1C | -3.0 | u
COc1ccc2[nH]c(=O)c(CCC(=O)NCCCN3CCCCC3C)cc2c1 (stereo unspecified) | 30.3 | 28.2µM*
CNC(=O)c1cc(NC(=O)C2CCC2)cc2nc(C)ccc12 | 22.4 | 31.6µM*
COc1cccc(-c2nc(NCc3cccnc3)ncc2C(=O)O)c1 | 11.0 | u
CC(=O)N1CCCN(c2ncnc3c2CN(C2CCCNCC2)C(=O)CN3C)CC1 (stereo unspecified) | -15.8 | i
O=C(NCC(F)(F)F)c1cn2cc(-c3ccccc3)sc2n1 | -7.9 | x
COc1ccccc1-c1cccc(CN2CCC(NC(=O)c3cccc(Cl)c3)CC2)c1 | 4.6 | x
CCc1noc(-c2ccn3c(CNC(=O)c4nccc5ccccc45)nnc3c2)n1 | 6.4 | u
N#Cc1ccc(NC(=S)N[C@H]2CO[C@H]3[C@@H]2OC[C@H]3OC(=O)Nc2ccccc2)cc1 | 0.8 | u
COc1cccc(-c2nc3cnccn3c2NCCC(=O)NC2CCCCCC2)c1 | 2.0 | 28.2µM*
Cc1nn(-c2ccccc2)c2c1C(C)N(C1CCN(C(=O)C3CC3)C1)C2=O (stereo unspecified) | -2.0 | x
Cc1ccc(NC(=O)c2ccc3ncsc3c2)cc1C | x | i
Cn1cnc2cc(-c3ccc(F)cc3)cc(C(=O)NCC3CCOCC3)c21 | -7.5 | 35.5µM*
CC(C)C(=O)Nc1ccc(C2(C(=O)N3CCCCC3)CCCCC2)cc1 | -3.5 | i
Cc1c(-c2ccccc2F)[nH]c2ccc(CNC(=O)C3C=CCN3)cc12 (stereo unspecified) | -17.2 | 28.2µM*
COc1cccc(-c2cccc(C(=O)N3CCN(C(=O)NC4CCCC4)CC3)c2)c1 | -7.0 | x
SMILES | IP6K1 inhibitor | KDM5B inh
Cc1cc(CNC(=O)c2cc(-c3ccncc3)cc3c2OCCN3C)no1 | -12.5 | u
NC(=O)C1(C(=O)NCc2nc(-c3cccc(F)c3)c(-c3ccccn3)[nH]2)CC1 | -6.0 | i
COc1ccc(-c2[nH]nc3ncc(-c4ccc([S+](C)(=O)[O-])cc4)nc23)c(C)c1 | 7.2 | i
COc1ccc(S(=O)(=O)N2CC[C@H](n3c(=O)n(C)c4cccnc43)C2)cc1 | -7.0 | x
O=C(NCC1Cn2cccc2CN1Cc1ccccc1)c1ccccn1 (stereo unspecified) | -7.6 | x
CCCNC(=O)CN(C)Cc1ncc(-c2ccccc2)o1 | x | i
Cc1cc(S(=O)(=O)N2CCC3(CCC(=O)N(CC4CC4)CC3)CC2)ccc1F | 14.0 | x
O=C(c1cc(-c2ccc(F)cc2)nc2ccccc12)N1CCC(Cc2nncn2CC2CC2)CC1 | 1.5 | 28.2µM*
O=C(COc1ccc(F)cc1)N1CCC(n2cc(-c3nc(C4CC4)no3)nn2)C1 (stereo unspecified) | -13.3 | i
Cc1cc(N2CCN(c3ccccc3)CC2)n2nc(-c3ccccc3)nc2n1 | x | i
COc1ccc(CN2CCNc3cnc(Nc4ccccc4)cc3C2)cc1 | -20.1 | 35.5µM*
CCc1noc(-c2cccn3c(CNC(=O)Cc4ccccc4C)nnc23)n1 | 33.6 | 25.1µM*
CC(C)C(=O)N1Cc2ccccc2CC2(CCCN(CC3CCNC3)C2)C1 (stereo unspecified) | 10.5 | 35.5µM*
O=[S+]([O-])(NC1CCN(Cc2cccc(-c3cccs3)c2)CC1)c1cccc(C(F)(F)F)c1 | -10.4 | x
N#Cc1nc(-c2ccc(S(=O)(=O)N3CCCCC3)cc2)oc1NCc1ccc2c(c1)OCO2 | x | i
CCn1cc(-c2cc3c(cn2)CN(Cc2cccnc2)CCN3)cn1 | -12.6 | 31.6µM*
COc1ccc(Nc2nc3ccccc3nc2NS(=O)(=O)c2cccs2)cc1Cl | x | i

Compound activity (PubChem BioAssay)
